Compound activity: PubChem BioAssay, National Center for Advancing Translational Sciences (NCATS)
Tb PYK inh = qHTS of Trypanosoma Brucei Inhibitors; hit rate 0.12% among 410,000; pyruvate kinase (Trypanosoma brucei), Q57TT1; TbPYK enzyme, Kinase-Glo Plus ATP luminescence, 45 min; AID 624173, 2012; Potency, µM (top dose mostly 76.8 µM), usual class: inhibitors; also: nearly all actives have a fitted effect of over 50% in size
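Luminescence from Kinase-Glo Plus, added after a 45-minute room-temperature reaction, served as the end-point read-out. The enzyme and substrate were preincubated with compound before ADP (130 uM final) initiated turnover. Concentration-effect curves came from normalized qHTS data.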
LmPK inhibitor = qHTS Assay for Inhibitors of Leishmania Mexicana Pyruvate Kinase (LmPK); Q27686; purified LmPK, Kinase-Glo ATP luminescence, 1 h; Potency, µM (titrated, usually from 57.5 µM), actives largely listed as inhibitors; hit rate 0.37% among 290,000; AID 1721, 2009
Target sequence (Q27686 whole entry, looked up): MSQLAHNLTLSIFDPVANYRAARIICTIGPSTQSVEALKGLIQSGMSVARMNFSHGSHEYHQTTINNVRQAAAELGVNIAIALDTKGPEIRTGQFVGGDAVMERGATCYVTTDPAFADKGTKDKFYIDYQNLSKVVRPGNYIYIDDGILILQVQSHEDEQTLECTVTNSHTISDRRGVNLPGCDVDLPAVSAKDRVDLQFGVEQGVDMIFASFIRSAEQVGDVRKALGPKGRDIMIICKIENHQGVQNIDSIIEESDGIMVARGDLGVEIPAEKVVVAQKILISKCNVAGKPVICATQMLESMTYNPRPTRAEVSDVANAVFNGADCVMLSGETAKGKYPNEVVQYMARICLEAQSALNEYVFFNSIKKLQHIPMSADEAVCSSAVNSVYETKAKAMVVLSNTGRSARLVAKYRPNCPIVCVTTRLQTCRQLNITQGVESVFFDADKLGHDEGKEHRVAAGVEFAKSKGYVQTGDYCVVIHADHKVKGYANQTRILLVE
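Pyruvate kinase activity monitored as ATP production (luciferase luminescence). Conditions: 0.1 nM enzyme, 0.5 mM PEP, 0.1 mM ADP, 1 h, RT; normalized against uninhibited and no-enzyme wells.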
Vaccinia Venus = qHTS for Stage-Specific Inhibitors of Vaccinia Orthopoxvirus: Venus Reporter Primary qHTS. hit rate 0.46% among 330,000. Potency, µM (titrated, usually from 36.5 µM), actives largely listed as inhibitors. Vaccinia virus Venus reporter expression, fluorescence; calls by dose curve; tested in A549 cells; also: nearly all actives have a fitted effect of over 30% in size
VACV mCherry inh = qHTS for Stage-Specific Inhibitors of Vaccinia Orthopoxvirus: mCherry Reporter Primary qHTS; Vaccinia virus mCherry reporter infection, fluorescence; Potency, µM (doses to about 36.5 µM), usual class: inhibitors; hit rate 0.63% among 310,000; calls by dose curve; tested in A549 cells; also: nearly all actives have a fitted effect of over 35% in size
HCMV antiviral = qHTS Assay for inhibitors of the human cytomegalovirus (HCMV); activity change, negative = inhibition, % at 57.5 µM; HFF cells, HCMV-luciferase reporter, 72 h; stronger effect = lower value; hit rate 4.5% among 410,000; in the data active = activity change below about -60%; inconclusive = no clear call, values can overlap the other calls; inactive = above about -39%
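HFF cells seeded 16 h at 37C, treated with compounds, infected with luciferase-reporter HCMV at MOI 1 PFU/cell; luciferase read at 72 h post infection, normalized to buffer-only and Salinomycin controls.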
Numbers stand for hits; . = inactive; ? = inconclusive; / = not tested or not shown; + = active, no number; ! = repeats disagree; [ ] = remark or other dose. In the library only some 5% were active in any assay of this set; here they are far more common. Unless noted, calls follow the shape of the dose curve; as a rule, active = well fitted curve in the direction sought with a large enough effect; inconclusive = small, poorly fitted or top-dose-only effect, or another doubt; inactive = no such curve, though single readings can be large; an effect the other way counts as inactive or inconclusive.

SMILES	Tb PYK inh	LmPK inhibitor	Vaccinia Venus	VACV mCherry inh	HCMV antiviral
CC(=O)N1N=C(c2ccccc2)CC1c1cn(Cc2ccccc2)c2ccccc12 (stereo not given)	.	.	?	?	-87
C=CCN1CC(O)=C(c2ccccc2)C1=N	.	.	.	.	-68.6
CCc1ccc(/C=N/NC(=O)c2cc(-c3ccncc3)nc3ccccc23)s1	.	.	.	?	-66.1
Cc1cccc(N2C(=O)CC(N(O)c3ccccc3)C2=O)c1 (stereo not given)	.	.	/	/	.
CSc1nnc2sc3cc(C)ccc3n12	.	/	.	.	.
OCCNCc1cc(Br)ccc1OCc1ccccc1	.	.	.	.	-68
COc1cc(C2c3cc4c(cc3C(O)C3COC(=O)C23)OCO4)cc(OC)c1O (stereo not given)	/	/	?	14.1µM	/
Cc1ccc(-c2csc(NC(=O)CN3CCOCC3)n2)cc1	.	.	.	.	?
CCOC(=O)c1cnc(SCC(=O)Nc2sc(C)c(C)c2C#N)nc1N	.	.	/	/	-64
Cc1ccc(C)c(CN2C(=O)c3ccccc3S(=O)(=O)c3ccc(C(=O)N(C)C4CCCCC4)cc32)c1	.	/	.	.	-75.7
COc1cc(OC)c(/C=N/NC(N)=S)cc1Br	.	.	1.3µM	1µM	.
COC1=C(OC)C(=O)C(Sc2ccc3ccccc3c2)=CC1=O	1.8µM	/	.	.	-81
CCOC(=O)N1CCN(S(=O)(=O)c2c(C)[nH]c(=O)[nH]c2=O)CC1	.	.	.	.	.
CCOC(=O)Cc1csc(SCC(=O)c2c(N)n(CC(C)C)c(=O)n(C)c2=O)n1	.	.	/	/	.
CN1/C(=C\P(=O)(N(C)C)N(C)C)C(C)(C)c2ccccc21	.	.	.	.	-93.0
CCOP(=O)(c1ccc(N(C)C)cc1)C(O)c1c(Cl)cccc1Cl (stereo not given)	.	.	/	/	.
CC(=O)Nc1ccc(N2CCOCC2)c(S(=O)(=O)Nc2ccccc2Cl)c1	.	/	.	.	.
O=C1c2cccc3cccc(c23)C(=O)C1(O)O	7.1µM	/	.	.	-69
Cc1ccc(-c2cc3nc(C)cc(NCc4ccco4)n3n2)cc1	.	28µM	.	.	.
O=c1c2ccccc2nc(-c2cccs2)n1-c1ccccc1	.	.	.	/	.
CC(NC(=S)NCc1ccc(F)cc1)C12CC3CC(CC(C3)C1)C2 (stereo not given)	.	.	.	?	-85
Cc1ccnc(SCCn2c(N3CCN(Cc4ccccc4)CC3)nc3c2c(=O)[nH]c(=O)n3C)n1	.	.	.	.	.
COc1cccc(N2CCN(c3ncnc4c3c(-c3ccccc3)cn4-c3ccc(C)cc3)CC2)c1	.	/	.	.	-62.9
Clc1nc(-c2ccccc2)c2ccccc2n1	.	.	.	.	.
O=C1NC(c2ccccc2)Nc2c1sc(=S)n2-c1ccccc1 (stereo not given)	.	.	.	.	-103.7
SMILES	Tb PYK inh	LmPK inhibitor	Vaccinia Venus	VACV mCherry inh	HCMV antiviral
O=C(Oc1ccc2c(-c3ccccc3)cc(=O)oc2c1)c1cccs1	.	.	.	.	-67
C=C1CC2(CC(c3ccccc3)OC(c3ccccc3)C2)OC1=O (stereo not given)	.	/	?	11.2µM	.
COc1ccc([C@H]2CC(=O)C=C(c3cc(Cl)ccc3C)C2)cc1	.	/	.	.	.
O=C1CN=C(c2ccc[nH]2)c2cc(Cl)ccc2N1	.	.	.	.	-94.3
Cc1cc(C(=O)N/N=C/c2ccc(C)s2)n[nH]1	.	.	.	.	.
CC(C)C[C@H](NC(=O)c1[nH]cnc1C(=O)Nc1ccccc1F)C(=O)OC(C)(C)C	.	/	?	?	.
O=S(=O)(c1ccccc1)N1CCC(O)(CSc2ccccc2)CC1	.	.	.	.	.
Cc1onc(-c2c(Cl)cccc2Cl)c1C(=O)N1CCSCC1	.	.	.	.	.
N#Cc1c(NC(=O)CSc2nc(N)cc(=O)[nH]2)sc2c1CCCCCC2	.	.	.	.	?
CCO[C@@H]1OC(C(=O)NCc2nc3ccccc3[nH]2)=C[C@H](C(C)(C)C)[C@H]1CCCO	.	/	?	.	-80
Cc1ccc(SCc2ccc(C(=O)NCc3ccncc3)cc2)cc1	.	.	.	.	-78
COc1ccc(-c2cn3nc4c(nc3n2)CCCC4)cc1	.	16µM	.	/	.
COc1ccccc1-c1nnc(C2CCN(C(=O)c3ccc(C)cc3)CC2)o1	.	/	.	.	.
CN(C)CC(C(=O)c1ccccc1)c1ccccc1 (stereo not given)	.	.	10µM	14µM	?
O=C(O)/C=C\c1cc2c(cc1[N+](=O)[O-])OCO2	.	.	.	.	.
COc1ccc(CN2CCN(C(C)C(=O)N(C)Cc3cccc(F)c3)CC2)cc1OC (stereo not given)	.	.	/	/	-102
COc1ccc(Cl)cc1NC(=O)CN(c1cccc(C)c1C)S(=O)(=O)c1ccccc1	.	/	.	.	-62
O=C(COC(=O)/C=C/c1ccc(Br)o1)Nc1ccccc1F	/	.	/	/	/
COc1ccc(CCNC(=O)c2ccc(Cl)c(S(=O)(=O)N3CCCC3)c2)cc1	.	/	/	/	-74
COc1cccc(C(C(=O)NC2CCCCC2)N(C(=O)c2cccs2)c2ccc3c(c2)OCO3)c1 (stereo not given)	.	.	/	/	-83
COc1cccc(-c2nnc3n(Cc4ccc(C)cc4)c(=O)c4ccccc4n23)c1O	.	/	.	.	.
Cc1nnc2c3ccccc3c(-c3ccccc3)nn12	.	/	.	.	-66.4
CN(Cc1ccccc1)S(=O)(=O)c1cc(Br)cc2c1N(C(=O)C1CC1)CC2	.	/	.	.	-70.6
O=C(CCN1C(=O)/C(=C/c2ccccc2)SC1=S)Nc1ccccn1	.	.	/	/	.
COC(=O)c1cccnc1-n1c(=O)c2cccnc2n(Cc2cccc([N+](=O)[O-])c2)c1=O	.	.[11.5 µM]	/	/	-86
SMILES	Tb PYK inh	LmPK inhibitor	Vaccinia Venus	VACV mCherry inh	HCMV antiviral
CC(Sc1nnc(C(F)(F)F)n1C)C(=O)Nc1ccc(N2CCOCC2)cc1 (stereo not given)	.	/	/	/	.
COc1ccc(OC)c(/C=N\NC(=O)c2ccc(-c3ccccc3)cc2)c1	.	.	.	.	.
O=C(c1ccc2c(c1)OCO2)N(c1ccc(Br)cc1)C1C=CS(=O)(=O)C1 (stereo not given)	.	.	.	.	-60
Clc1ccc(NCc2nnc3n2CCCCC3)cc1	.	.	.	/	-99
O=C(N/N=C/c1cccs1)c1cc(C2CC2)nc2ccccc12	.	.	.	?	.
COc1ccc(-n2c(=O)[nH]cc(C(=O)Nc3ccccc3)c2=O)cc1	.	.	.	.	-64
